The whole screen tested about 69,000 compounds, of which about 1,000 (1.4%) showed an effect of 50% or more. For the sample, strong results were picked, then their nearest neighbours and some compounds at random.
System: Leishmania donovani
Test: Leishmania intramacrophage assay
Format: functional, organism-based
Parameters: scale not given: in the data most compounds retested in dose-response had high values

SMILES: CN(C)C1COC2(CCN(S(=O)(=O)c3ccc(F)cc3)CC2)C1.O=C(O)C(F)(F)F (configuration not stated)
- Percent Effect (30.3 µM, […]): 52.86%

SMILES: CCOC1COC2(CCN(S(=O)(=O)c3ccc(F)cc3)CC2)C1 (configuration not stated)
- Percent Effect (30.3 µM, […]): 12.78%

SMILES: CC(Oc1ccccc1C#N)C(=O)NC1CC1 (configuration not stated)
- Percent Effect (30.3 µM, […]): 8.957%

SMILES: Cc1cnn(C2CN(c3nc(C)cc(N(C)C)n3)C2)c1
- Percent Effect (30.3 µM, […]): 24.16%

SMILES: CC1CCN(CC(=O)N(C)CCc2noc(C3CC3)n2)C1=O (configuration not stated)
- Percent Effect (30.3 µM, […]): 26.42%

SMILES: CN(CCc1noc(C2CC2)n1)C(=O)CN1C(=O)COc2ccccc21
- Percent Effect (30.3 µM, […]): 99.57%

SMILES: CN(Cc1noc2c1CCCC2)C(=O)CN1C(=O)COc2ccccc21
- Percent Effect (30.3 µM, […]): 18.25%

SMILES: CC(C)Oc1ncccc1CNC(=O)c1ccccn1
- Percent Effect (30.3 µM, […]): -8.458%

SMILES: CN(Cc1ccc(F)c(F)c1)Cc1cc2c(cc1Br)OCCO2
- Percent Effect (30.3 µM, […]): 17.19%

SMILES: c1coc(CNCC2Cn3nncc3CO2)c1 (configuration not stated)
- Percent Effect (30.3 µM, […]): 55.14%

SMILES: Cc1ccc(CNCC2Cn3nncc3CO2)o1 (configuration not stated)
- Percent Effect (30.3 µM, […]): 8.133%

SMILES: c1cc(CNCC2Cn3nncc3CO2)ccn1 (configuration not stated)
- Percent Effect (30.3 µM, […]): 1.96%

SMILES: CCNc1ccnc(NCC2(N(C)C)CCOCC2)n1
- Percent Effect (30.3 µM, […]): 31.76%

SMILES: CCc1ncc(C(=O)N2CC(Oc3ccccc3Cl)C2)cn1
- Percent Effect (30.3 µM, […]): 18.16%

SMILES: COCCN1C[C@H]2CCN(C(=O)c3cc(C)on3)CC[C@H]2S1(=O)=O
- Percent Effect (30.3 µM, […]): -11.97%

SMILES: Cc1ccc(CNC(=O)NCc2csc(C)n2)cn1
- Percent Effect (30 µM, 30.03 µM): 22.66%

SMILES: Cc1nnc2n1CCN(CCCS(=O)(=O)c1ccccc1)C2
- Percent Effect (30.3 µM, […]): 27.12%

SMILES: CCN(C)c1ncnc2c1CCN(CC1CCOC1)CC2.O=C(O)C(F)(F)F (configuration not stated)
- Percent Effect (30.3 µM, […]): -1.105%

SMILES: CCN(CC)c1ncnc2c1CCN(CC1CCOCC1)CC2.O=C(O)C(F)(F)F
- Percent Effect (30.3 µM, […]): 50.25%

SMILES: CN(C)c1ncnc2c1CCN(CC1CCOCC1)CC2.O=C(O)C(F)(F)F
- Percent Effect (30.3 µM, […]): 3.553%

SMILES: Cc1ccc(CN2CCn3c(CNS(C)(=O)=O)nnc3C2)s1
- Percent Effect (30.3 µM, […]): 21.51%

SMILES: COc1cc(OC)nc(N2CCC3(CC2)OCCCC3O)n1 (configuration not stated)
- Percent Effect (30.3 µM, […]): 12.31%

SMILES: c1cc(-c2ccc(CN3CCCC4(CCNC4)C3)s2)[nH]n1 (configuration not stated)
- Percent Effect (30.3 µM, […]): 24.83%

SMILES: Fc1cnccc1CN1CCCC2(CCN(c3ncccn3)CC2)C1.O=C(O)C(F)(F)F
- Percent Effect (30.3 µM, […]): 6.498%

SMILES: COC1CCN(CCNc2ncc(Br)cc2C)CC1
- Percent Effect (30.3 µM, […]): -8.998%

SMILES: Cc1cc(Br)cnc1NCCN1CCC(N(C)C)CC1
- Percent Effect (30.3 µM, […]): 96.65%

SMILES: CC(NCCN1CCC(N(C)C)CC1)c1ccc(F)cc1N(C)C (configuration not stated)
- Percent Effect (30.3 µM, […]): 15.55%

SMILES: CC(=O)N1CCN(CCNc2ncc(Br)cc2C)CC1
- Percent Effect (30.3 µM, […]): 1.457%

SMILES: Cc1cc(C(C)NCCN2CCC(N(C)C)CC2)c(C)s1 (configuration not stated)
- Percent Effect (30.3 µM, […]): 59.42%

SMILES: CC(NCCN1CCC(N(C)C)CC1)c1ccc(Cl)s1 (configuration not stated)
- Percent Effect (30.3 µM, […]): 43.03%

SMILES: COCCN1CCN(Cc2c(C3CCNCC3)[nH]c3ncccc23)CC1.Cl
- Percent Effect (30.3 µM, […]): 15.04%

SMILES: Cn1cc(CN2CCc3onc(C(=O)Nc4cccnc4)c3C2)cn1
- Percent Effect (30.3 µM, […]): 24.89%

SMILES: CC(C)(C)C(=O)N1CCC(c2cnc(-c3cn[nH]c3)cn2)CC1
- Percent Effect (30.3 µM, […]): -18.54%

SMILES: COc1ccc(Cl)cc1CS(=O)(=O)Cc1nc(C)no1
- Percent Effect (30.3 µM, […]): 60.61%

SMILES: COc1ccc(Cl)cc1CS(=O)(=O)Cc1nc(C2CC2)no1
- Percent Effect (30.3 µM, […]): 28.37%

SMILES: COc1ccc(Cl)cc1CS(=O)(=O)Cc1noc(C)n1
- Percent Effect (30.3 µM, […]): 34.45%

SMILES: O=C(NCCN1CCOCC1)c1cc(-c2ccccc2Cl)[nH]n1
- Percent Effect (30.3 µM, […]): -6.582%

SMILES: CC(C)c1noc(CN2CCN(C(=O)c3ccncc3F)CC2)n1
- Percent Effect (30 µM): 25.95%

SMILES: O=C1C(N2CCN(c3ccc(O)cc3)CC2)CCN1C1CCOCC1 (configuration not stated)
- Percent Effect (30.3 µM, […]): -7.233%

SMILES: O=C(Nc1ccc(CC(=O)N2CCSCC2)cc1)NC1CCCC1
- Percent Effect (30.3 µM, […]): -9.117%

SMILES: O=C(Nc1ccc(CC(=O)N2CCSCC2)cc1)NC1CC1
- Percent Effect (30.3 µM, […]): 50.93%

SMILES: O=C(Nc1ccc(CC(=O)N2CCCC2)cc1)NC1CC1
- Percent Effect (30.3 µM, […]): 15.08%

SMILES: O=C1[C@H]2CC[C@H](CN(C3CSCCSC3)C2)N1Cc1cscn1
- Percent Effect (30 µM, 30.03 µM): -11.37%

SMILES: CN1CC(=O)N(c2cnn(C)c2)CC12CCN(Cc1nccn1C)C2.O=C(O)C(F)(F)F.O=C(O)C(F)(F)F (configuration not stated)
- Percent Effect (30 µM, 30.03 µM): 3.871%

SMILES: CN(C)CCN1CCCC12CCN(Cc1nccn1C)CC2.O=C(O)C(F)(F)F.O=C(O)C(F)(F)F.O=C(O)C(F)(F)F
- Percent Effect (30.3 µM, […]): 52.43%

SMILES: Cc1ccc(N2CC3(CCN(Cc4nccn4C)C3)CC2=O)s1.O=C(O)C(F)(F)F (configuration not stated)
- Percent Effect (30.3 µM, […]): 55.03%

SMILES: Cn1cc(N2CC3(CCN(Cc4nccn4C)C3)CC2=O)cn1.O=C(O)C(F)(F)F (configuration not stated)
- Percent Effect (30.3 µM, […]): 58.91%

SMILES: Cc1cccc(N2CC3(CCN(Cc4nccn4C)C3)CC2=O)c1.O=C(O)C(F)(F)F (configuration not stated)
- Percent Effect (30.3 µM, […]): 24.22%

SMILES: Cn1ccnc1CN1CCC2(CC(=O)N(c3ccsc3)C2)C1.O=C(O)C(F)(F)F (configuration not stated)
- Percent Effect (30.3 µM, […]): 19.56%

SMILES: Cn1cc(CN2CCCC23CCN(Cc2nccn2C)CC3)cn1.O=C(O)C(F)(F)F.O=C(O)C(F)(F)F
- Percent Effect (30.3 µM, […]): 22.67%

SMILES: Cn1ccc(CN2CCCC23CCN(Cc2nccn2C)CC3)n1.O=C(O)C(F)(F)F.O=C(O)C(F)(F)F
- Percent Effect (30.3 µM, […]): 27.16%

SMILES: Cc1ccccc1N1CC2(CCN(Cc3nccn3C)C2)CC1=O.O=C(O)C(F)(F)F (configuration not stated)
- Percent Effect (30.3 µM, […]): -1.583%
